Our source for the Potency, outcome and activity change, positive = activation values is PubChem BioAssay (Tox21).

Structures are written as SMILES. A number with no mark means an inactive call. Records with an inconclusive call do not appear. The source made the active and inactive calls. Unless noted, calls come from the whole dose curve; as a rule, active = well fitted curve in the direction sought with a large enough effect in the repeat runs; inconclusive = weak or mixed curves; inactive = no such curve, though single readings can be large; an effect the other way counts as inactive or inconclusive.

The nature of assay [1]: qHTS assay to identify small molecule agonists of the hypoxia (HIF-1) signaling pathway - cell viability counter screen (AID 1224844; calls by dose curve; note: nearly all actives have a fitted effect of over 50% in size). In a few lines: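 Luminescent ATP content (CellTiter-Glo, 30 min, room temperature) served as the viability measure in HRE-bla ME-180 cells exposed to compounds for 17 hrs in low-serum medium (0.5% dialyzed FBS).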
Assay [2] can be described thus: qHTS assay to identify small molecule agonists of H2AX (AID 1224845; active = well fitted activation curve with a large enough effect in the signal ratio in the repeat runs, not every such curve was filed as active; the % refers to the signal ratio). In a few lines:
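Wild-type CHO-K1 cells, plated overnight, exposed 3hr at 37C to 15 concentrations (0.76% DMSO final). Lysed, then HTRF anti-pH2AX (S139) cryptate and anti-H2AX-d2 antibodies, 24 hr room temperature; 665/620 nm emission read.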

A short description of assay [3]: qHTS assay to identify small molecule agonists of the hypoxia (HIF-1) signaling pathway (AID 1224846; active = well fitted activation curve with a large enough effect in the signal ratio in the repeat runs, not every such curve was filed as active; the % refers to the signal ratio). In a few lines: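 Measured by blue/green FRET after loading CCF4-AM: beta-lactamase expressed from a hypoxia response element in ME-180 cells. Test agents were delivered in DMSO and left 17 hrs; cells had been plated 5 hrs earlier in low-serum (0.5% dialyzed FBS) medium.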

Assay [4] is described as follows: qHTS assay to identify small molecule agonists of H2AX - cell viability counter screen (AID 1224847; calls by dose curve; note: nearly all actives have a fitted effect of over 30% in size; note: potency is the fitted concentration of half-maximal effect). In a few lines:
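We seed wild-type CHO-K1 cells overnight, treat them for 3 hr at 37C with compounds in 15-concentration series, and quantify remaining viability by CellTiter-Glo luminescence.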

Assay [5] is described as follows: qHTS RealTime-Glo MT Cell Viability Assay in HepG2 cells - 24 hour (AID 1224867). Note: nearly all actives have a fitted effect of over 50% in size. In a few lines:
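Luminescence read-out: viable HepG2 cells reduce a prosubstrate to a NanoLuc substrate, giving a signal proportional to live cell number. Reads taken at 0, 8, 16, 24, 32 and 40 h of compound exposure at 37 C.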
For orientation: qHTS replaces the single test concentration by a dilution series.

Assay [6] is described as follows: qHTS RealTime-Glo MT Cell Viability Assay in HEK293 cells - 32 hour (AID 1224868). Note: top concentration of the series differs between compounds; nearly all actives have a fitted effect of over 50% in size. In a few lines: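 Nonlytic real-time viability readout: viable cells convert prosubstrate to NanoLuc substrate, giving luminescence proportional to live cell number. HEK293, 600 cells/well, compound added after 5 h, continuous culture at 37 C.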
Assay [7] can be described thus: A CellTox Green Cytotoxicity Assay to monitor cytotoxicity in HEK293 cells - 0 hour (AID 1224869). Note: nearly all actives have a fitted effect of over 50% in size. In a few lines:
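Each value comes from one timepoint of a single continuous run in which HEK293 cells with CellTox Green were exposed to compound for up to 40 h at 37 C, dye fluorescence rising with cell death.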

The target of assay [8] is Thyrotropin receptor (Homo sapiens) (UniProt P16473). Briefly: qHTS assay to identify small molecule agonists of the thyroid stimulating hormone receptor (TSHR) signaling pathway (AID 1224843; calls by dose curve; note: nearly all actives have a fitted effect of over 45% in size). In a few lines: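 Steps: seed 800 TSHR-HEK293 cells per well; add test compound and hold 30 min at ambient temperature; dispense cAMP-d2 then anti-cAMP cryptate; incubate 1 h at ambient; measure fluorescence intensity.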
Chain of Thyrotropin receptor (Homo sapiens) (P16473 whole entry, looked up): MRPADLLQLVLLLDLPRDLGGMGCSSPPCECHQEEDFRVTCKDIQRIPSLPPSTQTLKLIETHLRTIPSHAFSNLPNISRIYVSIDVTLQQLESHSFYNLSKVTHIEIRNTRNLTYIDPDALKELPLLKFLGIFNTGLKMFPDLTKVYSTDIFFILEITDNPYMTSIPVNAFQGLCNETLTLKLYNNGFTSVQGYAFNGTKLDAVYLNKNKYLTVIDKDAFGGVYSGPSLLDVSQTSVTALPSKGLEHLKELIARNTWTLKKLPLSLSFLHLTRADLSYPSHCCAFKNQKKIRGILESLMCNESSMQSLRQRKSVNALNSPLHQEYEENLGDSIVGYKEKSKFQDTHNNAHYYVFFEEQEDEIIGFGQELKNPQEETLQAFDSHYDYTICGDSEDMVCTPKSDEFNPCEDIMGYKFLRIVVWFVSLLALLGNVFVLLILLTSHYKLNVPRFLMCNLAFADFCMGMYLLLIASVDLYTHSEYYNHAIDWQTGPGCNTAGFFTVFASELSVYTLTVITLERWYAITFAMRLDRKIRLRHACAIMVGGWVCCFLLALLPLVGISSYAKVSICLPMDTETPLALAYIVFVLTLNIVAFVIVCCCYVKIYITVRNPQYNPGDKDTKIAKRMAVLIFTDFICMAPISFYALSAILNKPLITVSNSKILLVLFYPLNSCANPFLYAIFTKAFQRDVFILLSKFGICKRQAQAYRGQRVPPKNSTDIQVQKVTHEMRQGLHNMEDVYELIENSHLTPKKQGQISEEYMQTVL

Assay [9] is described as follows: qHTS assay to identify small molecule antagonists of the estrogen related receptor (ERR) signaling pathway from Tox21 library (AID 1224848). Note: nearly all actives have a fitted effect of over 50% in size. In a few lines:
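Luminescent reporter read-out (ONE-Glo) from NTP's ERR cell line after 18 h treatment at 37 C with DMSO-dissolved Tox21 compounds; cells pre-plated 6 h beforehand at 2,000 per well.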

Assay [10] can be described thus: qHTS assay to identify small molecule agonists of the estrogen related receptor (ERR) signaling pathway from Tox21 library (AID 1224849; calls by dose curve; note: nearly all actives have a fitted effect of over 15% in size). To be noted: ERR reporter cell line, ONE-Glo luciferase, 18 h; at 92.4 µM (top of the series) unless noted. In a few lines:
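We plated ERR reporter cells, waited 6 h, added compounds in DMSO by pin tool and incubated them 18 h at 37 C. ONE-Glo was then added and luminescence read after 30 min.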
% is set by controls: 0 for no effect and ±100 for the full control effect.

Take `OC/C=C/c1ccccc1`: the Potency result in assay [1], in assay [4], in [6] and in assay [7] was “inactive” each time. Besides, the compound was called inactive in assay [2], in assay [3] and in assay [5].

Turning to `O=C(O)CCNC(=O)c1ccc(N=Nc2ccc(O)c(C(=O)O)c2)cc1`, the outcome in assay [8], in assay [3] and in assay [5] was inactive. In addition, the Potency result in [1], in assay [6] and in [7] was “inactive” each time.

For `Nc1cc(N)cc(C(=O)O)c1`, the compound was called inactive in assay [8], in assay [3] and in assay [5]. Further, the Potency result in [1], in [4], in assay [6] and in assay [7] was “inactive” in each case.

On to `CNC(=O)c1c(I)c(NC(=O)CCCCC(=O)Nc2c(I)c(C(=O)O)c(I)c(C(=O)NC)c2I)c(I)c(C(=O)O)c1I`, for which the Potency entry in assay [1], in assay [4], in [9], in assay [6] and in assay [7] was “inactive” in each case. Moreover, the outcome in assay [2], in assay [3] and in assay [5] was inactive. Further, the activity change, positive = activation in assay [10] was 8.83% [at 42.5 µM].

In the case of `Nc1ccc2cc(S(=O)(=O)O)ccc2c1`, the result in assay [8], in assay [3] and in assay [5] was inactive. Also, the Potency result in assay [1], in assay [4], in assay [6] and in [7] was “inactive” throughout.

For `CCc1cc(S(=O)(=O)O)c2cc(C(C)C)cccc1-2`, the outcome in [8], in assay [3] and in assay [5] was inactive. For the same compound, the Potency result in assay [1], in [4], in assay [6] and in [7] was “inactive” in each case.

Regarding `CC(C)(O)c1ccccc1`, the Potency entry in assay [1], in assay [4], in [9], in [6] and in [7] was “inactive” in each case. Also, the compound was classed as inactive in assay [2], in assay [3] and in [5].

Take `CCCCCN(CCCCC)C(=O)C(CCC(=O)O)NC(=O)c1ccc(Cl)c(Cl)c1` (stereo not drawn): the compound was classed as inactive in assay [8], in assay [2] and in [5]. The Potency result in assay [4], in assay [6] and in assay [7] was “inactive” throughout.

As for `CCOC(=O)Cn1c(=O)sc2cccc(Cl)c21`, the Potency entry in [1], in assay [4], in [9], in assay [6] and in [7] was “inactive” in each case. Moreover, the compound was called inactive in assay [2] and in assay [3]. The activity change, positive = activation in assay [10] is -12%.

In the case of `C1COCCO1`, the Potency entry in assay [1], in assay [4], in assay [9], in assay [6] and in assay [7] was “inactive” in each case. Also, the call in assay [2], in assay [3] and in assay [5] was inactive. For the same compound, in assay [10], the activity change, positive = activation is 5.15%.

For `O=S(=O)(c1cccc2cnccc12)N1CCCNCC1`, the compound was classed as inactive in assay [8], in assay [2] and in [5]. Moreover, the Potency result in [1], in assay [6] and in [7] was “inactive” each time. In addition, the activity change, positive = activation in assay [10] is -26.8% [at 42.5 µM].

Regarding `c1ccc(SCCSc2ccccc2)cc1`, the Potency result in [1], in assay [4], in [9], in assay [6] and in assay [7] was “inactive” in each case. Besides, the compound was called inactive in assay [2], in assay [3] and in [5]. Besides, the activity change, positive = activation in [10] is 69.4% (active).

Regarding `Oc1cc(O)c2c(c1)O[C@H](c1ccc(O)c(O)c1)[C@H](O)C2`, the compound was classed as inactive in assay [8] and in [5]. The Potency entry in [4], in assay [6] and in [7] was “inactive” in each case.

Take `CCC(C)OC(=O)N1CCCCC1CCO` (stereo not drawn): the Potency result in [1], in assay [4], in assay [9], in [6] and in assay [7] was “inactive” throughout. Besides, the compound was called inactive in assay [2], in assay [3] and in [5]. Also, the activity change, positive = activation in [10] was 2.44%.

Consider `Nc1nc2c(ncn2CCC(CO)CO)c(=O)[nH]1`, for which the compound was called inactive in assay [8], in [3] and in [5]. Moreover, the Potency entry in assay [1], in [4], in [9], in assay [6] and in assay [7] was “inactive” each time. Further, the activity change, positive = activation in [10] is -1.99% [at 42.5 µM].

`O=C(O)c1ccccc1S`: the outcome in [8], in assay [2] and in assay [5] was inactive. Besides, the Potency result in assay [1], in assay [6] and in [7] was “inactive” throughout.

Consider `CCCCCCOC(=O)c1ccccc1O`, for which the Potency result in assay [1], in assay [4], in assay [9], in assay [6] and in assay [7] was “inactive” each time. Besides, the outcome in assay [2], in assay [3] and in assay [5] was inactive. Besides, the activity change, positive = activation in assay [10] was 8.56%.

`CCCCCCCCCCCl`: the Potency entry in assay [1], in [4], in assay [9], in assay [6] and in [7] was “inactive” each time. For the same compound, the result in assay [2], in [3] and in [5] was inactive. In assay [10], the activity change, positive = activation is 0.564%.

With `CC1=CCC2C(C1)C2(C)C` (stereo not drawn), the Potency result in assay [1], in [4], in assay [6] and in [7] was “inactive” each time. For the same compound, the compound was classed as inactive in assay [2], in assay [3] and in [5].

On to `CC(=O)N[C@@H](CCC(N)=O)C(=O)O`, for which the Potency entry in [1], in assay [4], in [6] and in assay [7] was “inactive” each time. In addition, the call in [2], in assay [3] and in assay [5] was inactive.

Regarding `COc1cc(C(=O)N2CCOCC2)cc(OC)c1OC`, the Potency result in [1], in assay [4], in assay [6] and in [7] was “inactive” in each case. The result in [2], in assay [3] and in assay [5] was inactive.

Take `O=C(O)/C=C/c1ccc(Cn2ccnc2)cc1`: the Potency result in assay [1], in assay [6] and in assay [7] was “inactive” in each case. Moreover, the call in [2] and in [5] was inactive.

Consider `COc1cc(C)cc(O)c1`, for which the Potency result in [1], in assay [6] and in assay [7] was “inactive” in each case. Moreover, the outcome in assay [2], in assay [3] and in assay [5] was inactive.

As for `CC(C)CCOC(=O)CC(C)C`, the Potency entry in assay [1] and in assay [6] was “inactive” throughout. Also, the compound was called inactive in assay [2], in assay [3] and in assay [5].

For `[O-][N+](=Nc1ccccc1)c1ccccc1`, the Potency entry in assay [1], in [4], in [6] and in [7] was “inactive” throughout. Moreover, the call in assay [2], in [3] and in assay [5] was inactive.

As to `C(=C(c1ccccc1)c1ccccc1)c1ccccc1`, the Potency result in [1], in [6] and in assay [7] was “inactive” in each case. Besides, the compound was classed as inactive in assay [2], in assay [3] and in assay [5]. Moreover, the Potency in [4] was 80 µM (active).
